# ChEMBL document CHEMBL3988442, “University of Dundee, Small-Polar-MMV Screening Library” (2021)
# Hit rate of the full screen: of about 69,000 compounds, about 1,000 (1.4%) showed an effect of 50% or more. This excerpt belongs to a sample that is enriched for strong results.
# System: Leishmania donovani
# Experiment: Leishmania intramacrophage assay
# Format: functional, organism-based
# Design: scale not given: in the data most compounds retested in dose-response had high values
smiles,measurement,setting,value
Cc1ccc(S(=O)(=O)N2CCc3nc(C4CCNCC4)ncc3C2)cc1.Cl,Percent Effect,"30 µM, 30.03 µM",-1.201%
Cl.O=S(=O)(c1ccc(Cl)cc1)N1CCc2nc(C3CCNCC3)ncc2C1,Percent Effect,"30.3 µM, […]",-22.35%
O=S(=O)(c1ccccc1Cl)N1CCc2nc(C3CCNCC3)ncc2C1,Percent Effect,"30 µM, 30.03 µM",50.23%
Cc1nc(C2CCCN2Cc2nc(C3CC3)no2)no1 (stereo unspecified),Percent Effect,30 µM,21.89%
CCCN(CCC)C(=O)c1cc(CN2CCC(O)CC2)on1,Percent Effect,"30.3 µM, […]",36.24%
CCn1ncc(Cn2cc(Cl)c(N)n2)c1C,Percent Effect,"30.3 µM, […]",-8.997%
Cc1nc(NCc2noc(C3CCCO3)n2)c2sccc2n1 (stereo unspecified),Percent Effect,"30.3 µM, […]",29.04%
COc1ccnc(CNc2nc(C)nc(C)c2C)c1,Percent Effect,"30.3 µM, […]",39.23%
COc1ccnc(CNc2nc(C)nc3ccsc23)c1,Percent Effect,"30.3 µM, […]",56.7%
CCc1csc(C2CCCN(C(=O)c3ccc4c(c3)OCO4)C2)n1 (stereo unspecified),Percent Effect,"30.3 µM, […]",-18.73%
Cc1ccc(S(=O)(=O)N2CC(C)Oc3ncccc32)c(F)c1 (stereo unspecified),Percent Effect,"30.3 µM, […]",21.87%
CC1CN(S(=O)(=O)c2ccc(F)cc2F)c2cccnc2O1 (stereo unspecified),Percent Effect,"30.3 µM, […]",30.4%
Cc1ccc(S(=O)(=O)N2CC(C)Oc3ncccc32)c(C)c1 (stereo unspecified),Percent Effect,"30.3 µM, […]",55.69%
CN(CC1(CO)CCC1)C(=O)c1cc(COc2ccccc2F)[nH]n1,Percent Effect,"30.3 µM, […]",-17.63%
COc1ccc2c(c1)CN(CC(=O)NC1CCCC1)CC2,Percent Effect,"30.3 µM, […]",-7.68%
COc1ccc2c(c1)CCCN(C(=O)NCC1CCCO1)C2 (stereo unspecified),Percent Effect,"30.3 µM, […]",6.687%
COc1ccc2c(c1)CCCN(CC(=O)NCC1CCCO1)C2 (stereo unspecified),Percent Effect,"30.3 µM, […]",55.19%
CC(=O)NC(C)C(=O)N(Cc1ccc(C)c(C)c1)C1CC1 (stereo unspecified),Percent Effect,"30.3 µM, […]",-3.591%
COc1ccccc1-c1ncc(CN2C[C@H](O)[C@@H](N3CCCC3)C2)s1,Percent Effect,"30.3 µM, […]",4.457%
COc1ccccc1-c1ncc(CN2CCCC[C@H](N(C)C)C2)s1,Percent Effect,"30.3 µM, […]",36.23%
COc1ccccc1-c1ncc(CN2C[C@@H](N(C)C)[C@H](C(C)C)C2)s1,Percent Effect,"30.3 µM, […]",52.36%
CNC(=O)CN1CC[C@H]2CN(C(=O)c3ccc(C)cc3)C[C@H]2C1.O=C(O)C(F)(F)F,Percent Effect,"30.3 µM, […]",2.501%
CCN1CCn2c(C)cnc2C12CCN(C(=O)N(C)C)CC2.O=C(O)C(F)(F)F.O=C(O)C(F)(F)F,Percent Effect,"30.3 µM, […]",6.426%
CC(C)c1cc(C(=O)N2CCOCC2CC(=O)c2ccco2)nn1C (stereo unspecified),Percent Effect,"30.3 µM, […]",-24.4%
Cc1nn(-c2ccccc2Cl)c(C)c1CCC(=O)O,Percent Effect,"30.3 µM, […]",-26.02%
NCC(c1ccc(Cl)cc1)N1CCc2sccc2C1 (stereo unspecified),Percent Effect,"30.3 µM, […]",40.17%
CC(C)c1ccc(C(CN)N2CCc3sccc3C2)cc1 (stereo unspecified),Percent Effect,"30.3 µM, […]",82.67%
NCC(c1ccccc1)N1CCc2sccc2C1 (stereo unspecified),Percent Effect,"30 µM, 30.03 µM",28.55%
O=C(NCCSC1CCCC1)c1ccc(F)cc1F,Percent Effect,"30.3 µM, […]",24.13%
COc1ccccc1N1CCN(C(=O)Cn2nc(C)c(Cl)c2C)CC1,Percent Effect,"30.3 µM, […]",31.83%
c1ccc2oc(CCCN3CCCC(Cn4cncn4)C3)nc2c1 (stereo unspecified),Percent Effect,30 µM,8.044%
Cc1cc(C(=O)N2C[C@H]3CC[C@@H]2CN(Cc2ccccn2)C3)nc(C)n1,Percent Effect,"30.3 µM, […]",16.91%
CC(=O)Nc1ccc(CNCC(O)c2ccc(Cl)cc2)cc1 (stereo unspecified),Percent Effect,"30.3 µM, […]",-0.7096%
CC(C)Nc1ncnc2c1CCN(c1cc(C(F)(F)F)ncn1)CC2,Percent Effect,"30.3 µM, […]",9.513%
CCN(C(=O)NCc1ccc(C)cc1OC)C(C)c1cccnc1 (stereo unspecified),Percent Effect,"30.3 µM, […]",51.84%
CCOc1ccccc1CNC(=O)N(CC)C(C)c1cccnc1 (stereo unspecified),Percent Effect,"30.3 µM, […]",14.76%
CCN(C(=O)NCc1ccccc1OC(F)F)C(C)c1cccnc1 (stereo unspecified),Percent Effect,"30.3 µM, […]",43.41%
Cc1ccc2c(n1)N(Cc1cccnc1)CCN(C(=O)C1CC=CC1)C2,Percent Effect,"30.3 µM, […]",-19.75%
Cc1ccc2c(n1)N(CC1CC1)CCN(Cc1cnn(C)c1)C2,Percent Effect,"30.3 µM, […]",26.83%
Cc1ccc2c(n1)N(Cc1cccnc1)CCN(Cc1cnn(C)c1)C2,Percent Effect,"30.3 µM, […]",76.22%
Cc1nn(C)c(Cl)c1C1CCCN1C(=O)c1nccnc1N (stereo unspecified),Percent Effect,"30 µM, 30.03 µM",1.892%
CC(NC(=O)NCCCn1cncn1)c1ccccc1Cl (stereo unspecified),Percent Effect,"30 µM, 30.03 µM",-19.77%
O=C(O)Cc1cnc(-c2c(Cl)cccc2Cl)s1,Percent Effect,"30.3 µM, […]",39.96%
Cc1noc([C@H]2C[C@H]3OCC[C@H]3N(Cc3ccc(F)cc3)C2)n1.O=C(O)C(F)(F)F,Percent Effect,"30.3 µM, […]",51.58%
Cc1noc([C@H]2C[C@H]3OCC[C@H]3N(Cc3ccc4c(c3)OCO4)C2)n1.O=C(O)C(F)(F)F,Percent Effect,"30 µM, 30.03 µM",25.3%
CCc1ccc(CN2C[C@@H](c3nc(C)no3)C[C@H]3OCC[C@H]32)o1.O=C(O)C(F)(F)F,Percent Effect,"30.3 µM, […]",-6.961%
Cc1cccnc1NC(=O)c1ccc(F)c(S(=O)(=O)NC2CC2)c1,Percent Effect,"30.3 µM, […]",2.163%
CC(=O)Nc1ncc(S(=O)(=O)Nc2cccc(O)c2)s1,Percent Effect,"30.3 µM, […]",53.03%
CC(=O)Nc1ncc(S(=O)(=O)Nc2cccc(C)c2)s1,Percent Effect,"30.3 µM, […]",11.84%
CC(=O)Nc1ncc(S(=O)(=O)Nc2cccc(F)c2)s1,Percent Effect,"30.3 µM, […]",-21.07%
CN(C)C(=O)COC[C@@H]1CC[C@H]2[C@H](CCN2c2ncccn2)O1.O=C(O)C(F)(F)F,Percent Effect,"30.3 µM, […]",37.88%
Cc1cnc(N2CC[C@@H]3OC(COCC(=O)N(C)C)CC[C@@H]32)nc1.O=C(O)C(F)(F)F (stereo partly specified),Percent Effect,"30.3 µM, […]",4.675%
COc1ccc(CN2C[C@@H](CN(C)C)[C@@H](CO)C2)c(Cl)c1OC,Percent Effect,"30.3 µM, […]",52.59%
Cc1noc(C)c1C(=O)N(C)C(C)c1cccnc1 (stereo unspecified),Percent Effect,"30.3 µM, […]",-5.434%
OCc1c(Cl)ncn1-c1ccccc1,Percent Effect,"30.3 µM, […]",61.75%
CN1[C@H]2CC[C@@H]1CN(C(=O)c1ccc(-c3ccccc3)[nH]1)CC2,Percent Effect,"30.3 µM, […]",78.84%
CCc1cc(N2CCC(NCCc3nc(C)c(C)s3)CC2)nc(C)n1,Percent Effect,"30.3 µM, […]",22.72%
C[C@H]1C[C@H]2CN(C(=O)c3cccc4c3OCCO4)CC[C@H]2O1,Percent Effect,"30.3 µM, […]",-11.14%
Cc1noc([C@@]23CCO[C@@H]2CCN(C(=O)C2CCOCC2)C3)n1,Percent Effect,"30 µM, 30.03 µM",-29.55%
Cc1nc(CN2CCc3ncnc(-c4ccsc4)c3CC2)cs1.O=C(O)C(F)(F)F,Percent Effect,"30.3 µM, […]",54.86%
CC(Cc1cccnc1)Nc1ncnc2cccc(F)c12 (stereo unspecified),Percent Effect,"30.3 µM, […]",5.204%
CC(=O)Nc1nc(C(=O)N2CCCC2c2noc(C(C)C)n2)cs1 (stereo unspecified),Percent Effect,"30.3 µM, […]",-12.95%
CCNC(=O)[C@@H]1C[C@H](N)CN1Cc1ccc(-c2cc[nH]n2)o1,Percent Effect,"30.3 µM, […]",11.56%
O=C(N1CCOCC1)N1CCc2ncnc(NC3CCC3)c2CC1.O=C(O)C(F)(F)F,Percent Effect,"30.3 µM, […]",14.85%
COC1COC2(CCN(C(=O)c3ccccc3F)CC2)C1 (stereo unspecified),Percent Effect,"30.3 µM, […]",35.35%
Cc1ccc(-c2cc(C(F)(F)F)nc(N3CCOCC3)n2)s1,Percent Effect,"30.3 µM, […]",2.404%
